The structures appear in SMILES notation. In all, about 52,000 compounds went through this assay and about 4,300 (8.3%) were called active. The full list was thinned out, with actives kept by preference. Unmarked numbers belong to inactive results. Cut-off read from the data, not from the text of the source: active = survival mostly below about 52% (no sharp cut-off); inactive = mostly above about 56%.

For the assay, the system named is DeltatarO mutant. In words: S. aureus survival, RN4220 and DeltatarO strains – OD600, teichoic acid synthesis inhibitors, primary screen (AID 463173). The note with it: S. aureus RN4220 wild type/DeltatarO growth, OD600, 18 h, hits give low values, screened at 18.75 µg/mL (by protocol).
Take `CCOC(=O)c1[nH]c2ccccc2c1NC(=O)c1cc(OCC)c(OCC)c(OCC)c1`: the survival was 97%.
Regarding `Cc1ccc(C2C=C(c3ccccc3)Nc3nc(NS(=O)(=O)c4ccccc4)nn32)cc1` (configuration not stated), the survival is 68%.
The result for `Cc1cccc(OCC(=O)Nc2ccc(Cl)c(-c3nc4ccccc4[nH]3)c2)c1` reads 38% (active); that for `Cc1cc(Br)cc(C)c1OCC(=O)Nc1ccc(S(=O)(=O)Nc2ncccn2)cc1`, 56%.
As for `CCOc1ccccc1N1CC(c2nc3ccccc3n2CCOc2ccccc2OC)CC1=O` (configuration not stated), the survival is 95%.
For `Cc1ccc(-n2ccn(CC(=O)c3ccc(F)cc3)c(=O)c2=O)cc1C`, the survival is 69%.
With `CSc1ccc(C(=O)Nc2ccc(-c3nc4ccccc4s3)c(O)c2)cc1` the figure was 32% (active); with `CCOc1ccc(NC(=O)CC2C(=O)N(c3ccc(F)cc3)C(=O)N2Cc2ccc(OC)c(OC)c2)cc1` (configuration not stated), 90%.
In the case of `CCc1nc2c(cnn2-c2ccc(C)cc2)c(=O)n1-c1ccc(C)cc1`, the survival was 47%.
Turning to `COc1cc(C(=O)Nc2ccccc2-c2nc(-c3ccccc3)no2)cc(OC)c1OC`, the survival was 66%.
For `CCOC(=O)c1cc(-c2ccc(F)cc2)n(CC(=O)NCc2ccc(OC)cc2)c1C`, the survival is 75%.
The result for `CCOC(=O)c1oc2ccccc2c1CN(C)CCc1ccccc1` reads 70%.
In the case of `O=C1[C@@H]2CSC(c3ccc(C(F)(F)F)cc3)N2C(=O)N1c1ccccc1` (some centres not stated), the survival was 81%.
With `COC(=O)c1ccc([C@H]2Nc3ccc(S(=O)(=O)Nc4cccc(C)c4)cc3[C@H]3C=CC[C@H]32)cc1`, the survival was 50%.
Turning to `COc1ccc(CCNC(=O)c2c(C)oc3nc(C)nc(N4CCOCC4)c23)cc1OC`, the survival was 102%.
The result for `COc1ccccc1CNc1ccc(-c2nc(-c3ccncc3)no2)cc1[N+](=O)[O-]` reads 45% (active); that for `O=S(=O)(c1ccc(-c2csc(=Nc3ccc(F)cc3)n2CCCCCCO)cc1)N1CCCC1`, 56%.
On to `COc1cccc(N2CC(NC(=O)C3CCCCC3)CC2=O)c1` (configuration not stated), for which the survival was 144%.
As to `Cc1ccc(C(=O)N2CCc3cc(CNC(=O)COc4ccccc4)ccc32)cc1`, the survival is 89%.
For `CCC(C)S(=O)(=O)c1oc(-c2ccc(F)cc2)nc1S(=O)(=O)c1ccc(F)cc1` (configuration not stated), the survival was 41% (active).
In the case of `Cc1ccc(NC(=O)C(C)Sc2nnc(C3CCCCC3)n2C)cc1` (configuration not stated), the survival was 109%.
With `CC1CCN(S(=O)(=O)c2ccc3c(c2)oc(=O)n3CC(=O)O)CC1` the figure was 0% (active).
The result for `CC1CCN(C(=O)c2ccc3c(c2)N(Cc2ccccc2F)C(=O)c2ccccc2S3(=O)=O)CC1` reads 80%.
`CCOC(=O)c1cccc(NC(=O)c2ccc3c(c2)nnn3CC)c1`: the survival is 66%.
On to `CCOc1ccccc1CNC(=O)Cn1c(=O)c2cccn2c2ccc(F)cc21`, for which the survival was 68%.
On to `CC(=O)Nc1ccc(NC(=O)C2CCN(c3c(NC(C)=O)c(C)nn3-c3ccccc3)CC2)cc1`, for which the survival is 67%.
Take `COC(=O)c1ccc(NC(=O)CC2C(=O)N(c3cccc(OC)c3)C(=O)N2C(C)C)cc1` (configuration not stated): the survival is 88%.
Take `N=C(N)N1CCN(CC(O)COc2ccccc2)CC1` (configuration not stated): the survival was 84%.
As for `O=C(CCn1c(=O)c2cccn2c2ccc(F)cc21)NCc1ccccc1F`, the survival was 45% (active).
Turning to `CNc1ccc(-c2nc(-c3ccncc3)no2)cc1[N+](=O)[O-]`, the survival was 108%.
Consider `COc1ccc(CNc2ncnc3c2c(-c2ccccc2)cn3-c2cccc(C)c2)cc1`, for which the survival was 67%.
For `COc1ccc(OC)c(C2CC(=O)Nc3c2c(=O)n(C)c2ncnn32)c1` (configuration not stated), the survival was 166%.
Consider `CC1CCCCN1C(=O)c1cc(-c2ccc(Br)cc2)on1` (configuration not stated), for which the survival was 66%.
In the case of `COc1ccc(CN(C)c2ccc(-c3nc(-c4ccccc4)no3)cc2[N+](=O)[O-])cc1`, the survival was 71%.
As to `Cc1cccc(N2CCN(C(=O)c3nn(C)c4c3CS(=O)(=O)c3ccccc3-4)CC2)c1C`, the survival was 67%.
In the case of `O=C(NCc1ccco1)c1ccccc1`, the survival is 67%.
Regarding `COc1ccc(-c2n[nH]c3c2C(c2ccc(Cl)cc2Cl)NC3=O)cc1` (configuration not stated), the survival is -12% (active).
Turning to `COc1ccc(-c2nc(Cn3c(SCc4ccccc4F)nc4cccnc43)c(C)o2)cc1`, the survival was 69%.
The result for `COc1ccc(-c2onc(C)c2C)cc1S(=O)(=O)NC1CCCCC1` reads 72%; that for `Cc1cn(C)c(CC(=O)NCc2ccc(Cl)cc2)c1C(=O)O`, 102%.
With `COc1ccc2c(c1)c1c(c(=O)n(CCc3ccccc3)c(=O)n1Cc1ccccc1)n2C` the figure was 90%.
With `CCN(CC)S(=O)(=O)c1ccc2c(c1)nc(CN(C)C(=O)c1cccc(Cl)c1)n2C` the figure was 71%; with `CCOC(=O)CC(NC(=O)CCc1c(C)nc2c(-c3ccccc3)c(C)nn2c1C)c1ccc(C)cc1` (configuration not stated), 63%.
Turning to `COc1ccccc1C(=O)Nc1nnc(S(=O)(=O)N2CCCCCC2)s1`, the survival was 56% (active).
As to `Cn1c(=O)cc(SCC(=O)NCc2ccc(F)cc2)c2cc(Cl)ccc21`, the survival is 88%.
Take `COc1ccc(S(=O)(=O)N2CCN(c3cccc(C)c3C)CC2)c2ccccc12`: the survival is 152%.
Take `CCCN(CCC)CCCNC(=O)C1CCN(c2nc3ccc(CC)cc3s2)CC1`: the survival is 54%.
On to `COc1ccccc1CC(=O)Nc1ccc2nc(Nc3cccc(C(F)(F)F)c3)cc(C)c2c1`, for which the survival was 92%.
For `COc1cccc(-c2cc(C(F)(F)F)nc(NCCc3ccc(OC)c(OC)c3)n2)c1`, the survival is 4% (active).
As for `Cc1cccc(Cn2c(Cc3ccccc3)nc3ccccc32)c1`, the survival is 22% (active).
Turning to `O=C(NCc1cccn1Cc1ccccc1)Nc1cccc(C(F)(F)F)c1`, the survival is 54%.
For `O=C(CN(c1ccc(Cl)c(C(F)(F)F)c1)S(=O)(=O)c1ccccc1)Nc1cccnc1`, the survival is 47% (active).
As to `CCc1ccc(-c2nn(CC(=O)NC3CCCCC3)c3c2cnc2ccc(C)cc23)cc1`, the survival was 69%.
For `Cc1cccc(C(=O)Nc2ccc(C(=O)OCc3cc(=O)n4nc(CC(C)C)sc4n3)cc2)c1`, the survival is 99%.
Take `COc1ccc(CCNc2oc(COc3cccc(C)c3)nc2C#N)cc1OC`: the survival was 95%.
Regarding `Cc1ccc(Cn2c(=O)n(CCc3ccccc3)c(=O)c3c(C)c(C)sc32)cc1`, the survival is 24%.
Regarding `Cc1cc(C)n(CCCO)c(=O)c1C#N`, the survival was 86%.
For the compound `CCOc1ccc(C2c3c(oc4ccccc4c3=O)C(=O)N2Cc2ccc3c(c2)OCO3)cc1` (configuration not stated), the survival is 36% (active).
With `CCOc1ccc(NC(=O)NCCN2CCN(c3cccc(C)c3C)CC2)cc1` the figure was 60%; with `Cc1cc(C)c(S(=O)(=O)NCc2csc(-c3ccccc3)n2)c(C)c1`, 34% (active); with `COC(=O)c1ccc(NC(=O)CC2C(=O)N(c3cccc(OC)c3)C(=O)N2Cc2ccco2)cc1` (configuration not stated), 70%.
With `Cc1ccccc1OCc1ccc(-c2nc(C#N)c(NCCCN(C)C)o2)o1` the figure was 59%; with `COc1ccc(NC(=O)NC2COc3ccccc3C2)cc1Cl` (configuration not stated), 57%; with `CCOC(=O)c1noc2ncn(Cc3cccc(C#N)c3)c(=O)c12`, 130%.
As for `CCOc1ccc(C(=O)Nc2onc3c2CCCC3)cc1`, the survival is 72%.
Take `CC1=C(C(=O)Nc2c(C)cc(C)cc2C)C2(CCN(C(C)C)CC2)OC1=O`: the survival is 112%.
Consider `COc1ccc(CNC(=O)CCCn2c(=O)c3cccn3c3ccc(F)cc32)cc1OC`, for which the survival was 53%.

Source of the values: PubChem BioAssay AID463173 (ICCB-Longwood Screening Facility, Harvard Medical School, 2010).
